Results: PubChem BioAssay (NCI)
About 83,000 compounds went through this panel and 20% of them were active in at least one assay; those are over-represented in the sample as a whole.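 Plates (96-well) were seeded with cells, treated with compound at one concentration, and incubated for 48 hours before percent growth was determined.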 The source made the active and inactive calls. The calls were made as follows: active = growth percent below 10; inactive = the rest.

Key:
Assay in all cases: NCI-60 one-dose screen, 48 h (100 = growth as untreated, 0 = no growth, -100 = all killed)
Conditions in all cases: 10 µM
DU-145 prostate = tested on: DU-145 prostate
K-562 leukemia = tested on: K-562 leukemia
MDA-MB-231 breast = tested on: MDA-MB-231 breast
RXF 393 renal = tested on: RXF 393 renal
SF-268 CNS = tested on: SF-268 CNS
SF-295 CNS = tested on: SF-295 CNS
SF-539 CNS = tested on: SF-539 CNS
UACC-257 melanoma = tested on: UACC-257 melanoma
M14 melanoma = tested on: M14 melanoma
HCT-15 colon = tested on: HCT-15 colon
HT29 colon = tested on: HT29 colon
SNB-75 CNS = tested on: SNB-75 CNS
SNB-19 CNS = tested on: SNB-19 CNS
U251 CNS = tested on: U251 CNS
PC-3 prostate = tested on: PC-3 prostate
SK-MEL-5 melanoma = tested on: SK-MEL-5 melanoma
UACC-62 melanoma = tested on: UACC-62 melanoma
LOX IMVI melanoma = tested on: LOX IMVI melanoma
SK-MEL-28 melanoma = tested on: SK-MEL-28 melanoma

Measured: growth

Cc1cc(C#Cc2ccccc2)ccc1-n1c(/C=C/c2cc(O)ccc2O)nc2ccccc2c1=O
inactive: UACC-257 melanoma 20% | HT29 colon 11.8% | SNB-75 CNS 16.2% | SNB-19 CNS 26.6%
active: DU-145 prostate 2.27% | K-562 leukemia 7.36% | MDA-MB-231 breast -24.2% | RXF 393 renal -27.9% | SF-268 CNS 5.15% | SF-295 CNS -14.6% | SF-539 CNS -20.9% | M14 melanoma -3.57% | HCT-15 colon -33.6% | U251 CNS 5.85% | PC-3 prostate 3.46% | SK-MEL-5 melanoma -84.5% | UACC-62 melanoma -55.6% | LOX IMVI melanoma -80.6% | SK-MEL-28 melanoma -45.3%

O=CNc1c(Cl)cc2c(c1Cl)Cc1cc([N+](=O)[O-])ccc1-2
inactive: DU-145 prostate 79.1% | K-562 leukemia 16.4% | MDA-MB-231 breast 63.6% | RXF 393 renal 96.9% | SF-268 CNS 78.8% | SF-295 CNS 77.3% | SF-539 CNS 67.9% | UACC-257 melanoma 72.6% | M14 melanoma 28.7% | HCT-15 colon 29.3% | HT29 colon 58.4% | SNB-75 CNS 65.6% | SNB-19 CNS 87.5% | U251 CNS 78.1% | PC-3 prostate 40.2% | UACC-62 melanoma 48.8% | LOX IMVI melanoma 55.7% | SK-MEL-28 melanoma 106%
active: SK-MEL-5 melanoma 5.14%

CC(=O)Nc1nc(C)c(C(=O)N/N=C/c2cccn2C)s1
inactive: DU-145 prostate 106% | K-562 leukemia 54.3% | MDA-MB-231 breast 102% | RXF 393 renal 119% | SF-268 CNS 95.9% | SF-295 CNS 114% | SF-539 CNS 103% | UACC-257 melanoma 120% | M14 melanoma 115% | HCT-15 colon 106% | HT29 colon 101% | SNB-75 CNS 109% | SNB-19 CNS 117% | U251 CNS 103% | PC-3 prostate 94.9% | SK-MEL-5 melanoma 98.4% | UACC-62 melanoma 87.7% | LOX IMVI melanoma 98.4% | SK-MEL-28 melanoma 105%

CCN1CCOC1C(C)C (stereo not drawn)
inactive: DU-145 prostate 110% | K-562 leukemia 90.3% | MDA-MB-231 breast 99.2% | RXF 393 renal 109% | SF-268 CNS 102% | SF-295 CNS 105% | SF-539 CNS 95% | UACC-257 melanoma 104% | M14 melanoma 93.7% | HCT-15 colon 105% | HT29 colon 99.3% | SNB-75 CNS 99.8% | SNB-19 CNS 113% | U251 CNS 102% | PC-3 prostate 93.4% | SK-MEL-5 melanoma 106% | UACC-62 melanoma 105% | LOX IMVI melanoma 102% | SK-MEL-28 melanoma 108%

Oc1ccc(/C=N\Nc2ccccn2)c(O)c1
inactive: DU-145 prostate 11.1% | K-562 leukemia 24.3% | MDA-MB-231 breast 37.8% | RXF 393 renal 28.5% | SF-268 CNS 16.4% | UACC-257 melanoma 30.3% | HCT-15 colon 32.7% | HT29 colon 51.6% | SNB-19 CNS 29.4% | U251 CNS 26.5% | PC-3 prostate 61.3% | SK-MEL-5 melanoma 39.4% | SK-MEL-28 melanoma 64.5%
active: SF-295 CNS -4.28% | SF-539 CNS -0.82% | M14 melanoma -36.2% | SNB-75 CNS 9.86% | UACC-62 melanoma 7.44% | LOX IMVI melanoma -6.3%

Cc1ccc(Cl)cc1Nc1nc(C(F)(F)F)ccc1C(=O)N/N=C/c1c(Cl)cccc1Cl
inactive: M14 melanoma 11.3% | HCT-15 colon 10.4% | HT29 colon 16.6% | SNB-75 CNS 26.1% | SNB-19 CNS 10.6% | SK-MEL-28 melanoma 18.7%
active: DU-145 prostate 2.91% | K-562 leukemia 6.49% | MDA-MB-231 breast -12.2% | RXF 393 renal -53.7% | SF-268 CNS -7.33% | SF-295 CNS -17.7% | SF-539 CNS -17% | UACC-257 melanoma -27.3% | U251 CNS 2.72% | PC-3 prostate -18.2% | UACC-62 melanoma -17.6% | LOX IMVI melanoma -22.3%

O=C(N/N=C/c1ccccc1O)c1ccccc1
active: UACC-257 melanoma -8.71%
inactive: DU-145 prostate 32.4% | K-562 leukemia 15.8% | MDA-MB-231 breast 32.5% | RXF 393 renal 41.2% | SF-268 CNS 30% | SF-295 CNS 26% | SF-539 CNS 27.9% | M14 melanoma 26.5% | HCT-15 colon 23.9% | HT29 colon 45.5% | SNB-75 CNS 56.6% | SNB-19 CNS 56% | U251 CNS 27.6% | PC-3 prostate 37.8% | SK-MEL-5 melanoma 13.3% | UACC-62 melanoma 13.8% | SK-MEL-28 melanoma 73.5%

O=[N+]([O-])C1CC2C=CC1C2 (stereo not drawn)
inactive: DU-145 prostate 94.7% | K-562 leukemia 101% | MDA-MB-231 breast 111% | RXF 393 renal 99% | SF-268 CNS 89.6% | SF-295 CNS 92.8% | SF-539 CNS 102% | UACC-257 melanoma 105% | M14 melanoma 98.7% | HCT-15 colon 100% | HT29 colon 99% | SNB-75 CNS 93.1% | SNB-19 CNS 109% | U251 CNS 101% | PC-3 prostate 96.9% | SK-MEL-5 melanoma 106% | UACC-62 melanoma 103% | LOX IMVI melanoma 95.6% | SK-MEL-28 melanoma 110%

CCOC(=O)C(CCC1=NC(C)(C)CC(C)O1)C(=O)OCC (stereo not drawn)
inactive: DU-145 prostate 10.4% | K-562 leukemia 85% | MDA-MB-231 breast 106% | RXF 393 renal 85% | SF-268 CNS 98% | SF-295 CNS 74.5% | SF-539 CNS 102% | UACC-257 melanoma 105% | M14 melanoma 84% | HCT-15 colon 46% | HT29 colon 32% | SNB-75 CNS 104% | SNB-19 CNS 106% | U251 CNS 82.3% | PC-3 prostate 76.3% | UACC-62 melanoma 93.3% | LOX IMVI melanoma 90.1% | SK-MEL-28 melanoma 107%

CCCCCCCCCCCCCC[n+]1ccc(C)cc1
active: DU-145 prostate 5.11% | K-562 leukemia 9.19% | MDA-MB-231 breast -40.2% | RXF 393 renal -19.6% | SF-268 CNS -32.4% | SF-295 CNS -67.1% | SF-539 CNS -33.5% | UACC-257 melanoma -21.6% | M14 melanoma -72.7% | HT29 colon -9.48% | SNB-75 CNS -23.9% | SNB-19 CNS -50.2% | U251 CNS -78.5% | PC-3 prostate -37% | SK-MEL-5 melanoma -96.3% | UACC-62 melanoma -71.5% | LOX IMVI melanoma -94.4% | SK-MEL-28 melanoma -20.4%
inactive: HCT-15 colon 47%

CCN(CC)CC(O)Cc1ccc(OC)cc1 (stereo not drawn)
inactive: DU-145 prostate 115% | K-562 leukemia 101% | MDA-MB-231 breast 105% | RXF 393 renal 106% | SF-268 CNS 114% | SF-295 CNS 109% | SF-539 CNS 97.4% | UACC-257 melanoma 113% | M14 melanoma 116% | HCT-15 colon 108% | HT29 colon 103% | SNB-75 CNS 102% | SNB-19 CNS 109% | U251 CNS 108% | PC-3 prostate 96.5% | SK-MEL-5 melanoma 100% | UACC-62 melanoma 111% | LOX IMVI melanoma 102% | SK-MEL-28 melanoma 116%

O=[N+]([O-])c1ccc(-c2nc(-c3ccccc3)c(-c3ccccc3)n2-c2ccccc2)cc1
inactive: DU-145 prostate 49.4% | MDA-MB-231 breast 14.3% | RXF 393 renal 73.9% | SF-268 CNS 65.8% | SF-295 CNS 16.6% | SF-539 CNS 57.8% | UACC-257 melanoma 57.4% | M14 melanoma 49.6% | HCT-15 colon 12% | HT29 colon 16.1% | SNB-75 CNS 80.4% | SNB-19 CNS 65.9% | U251 CNS 32.5% | SK-MEL-5 melanoma 61.9% | UACC-62 melanoma 30.9% | LOX IMVI melanoma 18.8% | SK-MEL-28 melanoma 67.6%
active: K-562 leukemia -25% | PC-3 prostate -6.15%

COc1cc(/C=C2\C(=O)Nc3cc(C)c(O)cc32)cc(OC)c1OC
inactive: DU-145 prostate 44.6% | K-562 leukemia 15.1% | MDA-MB-231 breast 39.6% | RXF 393 renal 23.5% | SF-268 CNS 60.6% | SF-295 CNS 43.3% | SF-539 CNS 71.3% | M14 melanoma 65.9% | HCT-15 colon 33.7% | HT29 colon 22.4% | SNB-75 CNS 55.1% | SNB-19 CNS 71.6% | U251 CNS 44.5% | PC-3 prostate 33.5% | SK-MEL-5 melanoma 47% | UACC-62 melanoma 57.9% | LOX IMVI melanoma 45.7% | SK-MEL-28 melanoma 73.2%
active: UACC-257 melanoma -11.1%

[O-]c1c[n+](-c2ccc(Cl)cc2)no1
inactive: DU-145 prostate 107% | K-562 leukemia 106% | MDA-MB-231 breast 80.1% | RXF 393 renal 116% | SF-268 CNS 100% | SF-295 CNS 112% | SF-539 CNS 119% | UACC-257 melanoma 104% | M14 melanoma 104% | HCT-15 colon 99.4% | HT29 colon 118% | SNB-75 CNS 90.4% | SNB-19 CNS 95.9% | U251 CNS 102% | PC-3 prostate 91.4% | SK-MEL-5 melanoma 95.6% | UACC-62 melanoma 91.5% | SK-MEL-28 melanoma 109%

Nc1nc(SCC#CCCl)c2[nH]cnc2n1
inactive: DU-145 prostate 56.5% | K-562 leukemia 38.2% | MDA-MB-231 breast 65.6% | RXF 393 renal 46.7% | SF-268 CNS 52.8% | SF-295 CNS 60.2% | SF-539 CNS 50.4% | UACC-257 melanoma 50% | M14 melanoma 54.2% | HCT-15 colon 45.1% | HT29 colon 53.9% | SNB-75 CNS 63% | SNB-19 CNS 57.1% | U251 CNS 43.8% | PC-3 prostate 62.6% | SK-MEL-5 melanoma 29.5% | UACC-62 melanoma 44% | LOX IMVI melanoma 27.8% | SK-MEL-28 melanoma 72.8%

COc1ccc(/C=C(\c2cc(OC)c(OC)c(OC)c2)c2nnc(-c3cccs3)o2)cc1
active: SNB-75 CNS -10.5%
inactive: DU-145 prostate 77% | K-562 leukemia 89.5% | MDA-MB-231 breast 71.7% | RXF 393 renal 49.2% | SF-268 CNS 42% | SF-295 CNS 73.4% | SF-539 CNS 47.6% | UACC-257 melanoma 76.5% | M14 melanoma 93.2% | HCT-15 colon 103% | HT29 colon 90.7% | SNB-19 CNS 52.3% | U251 CNS 55.7% | PC-3 prostate 81.7% | SK-MEL-5 melanoma 64.6% | UACC-62 melanoma 78.1% | LOX IMVI melanoma 92.8% | SK-MEL-28 melanoma 69.7%

Nc1c(C(=O)Nc2ccccc2F)sc2nc3c(cc12)C(=O)CCC3
inactive: K-562 leukemia 26.3% | MDA-MB-231 breast 48.9% | SF-268 CNS 54.9% | SF-539 CNS 10.5% | UACC-257 melanoma 66.9% | M14 melanoma 19.2% | HCT-15 colon 40.2% | HT29 colon 12.2% | SNB-75 CNS 13.7% | SNB-19 CNS 41.1% | U251 CNS 31.6% | PC-3 prostate 23.4% | SK-MEL-5 melanoma 17.9% | UACC-62 melanoma 23.7% | SK-MEL-28 melanoma 64.1%
active: DU-145 prostate 8.4% | RXF 393 renal 9.63% | SF-295 CNS 3.17%
